HCMV inh: qHTS Assay for inhibitors of the human cytomegalovirus (HCMV); 4.5% of 410,000 active; activity change, negative = inhibition, % at 57.5 µM; HFF cells, HCMV-luciferase reporter, 72 h; stronger effect = lower value; in the data active = activity change below about -60%; inconclusive = no clear call, values can overlap the other calls; inactive = above about -39%
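Two-dose cell screen: HFF monolayers treated with compounds and infected with luciferase-expressing HCMV at 1 PFU/cell, 72 h at 37C, then lysed for luciferase measurement.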
Marburg entry inh: qHTS for inhibitors of binding or entry into cells for Marburg Virus; Marburg virus pseudotyped entry inhibition, cell reporter; AID 540276, 2011; 1.8% of 300,000 active; Potency, µM (doses to about 37.8 µM), for inactives: at the highest dose activity change, negative = inhibition, most hits filed as inhibitors; calls by dose curve; tested in HEK293 cells; note: potency is the fitted concentration of half-maximal effect
VACV mCherry inh: qHTS for Stage-Specific Inhibitors of Vaccinia Orthopoxvirus: mCherry Reporter Primary qHTS. Vaccinia virus mCherry reporter infection, fluorescence. Potency, µM (top dose mostly 36.5 µM), for the others: at the top dose activity change, negative = inhibition, most hits filed as inhibitors. 0.63% of 310,000 active; calls by dose curve; tested in A549 cells; note: potency is the fitted concentration of half-maximal effect; nearly all actives have a fitted effect of over 35% in size
FMDV antiviral: High Throughput Screening for Foot and Mouth Disease Virus Antivirals | FMDV antiviral cell-based qHTS | Potency, µM (series often up to 57.9 µM), without a hit: at the top dose activity change, negative = inhibition, most hits filed as inhibitors | 1.2% of 410,000 active; calls by dose curve; tested in HEK293T cells; note: read-out not given here; potency is the fitted concentration of half-maximal effect; nearly all actives have a fitted effect of over 45% in size
VACV Venus inh: qHTS for Stage-Specific Inhibitors of Vaccinia Orthopoxvirus: Venus Reporter Primary qHTS | Potency, µM (highest dose often 36.5 µM), inactives show top-dose activity change, negative = inhibition, actives largely listed as inhibitors | AID 720580, 2013 | 0.46% of 330,000 active | Vaccinia virus Venus reporter expression, fluorescence; calls by dose curve; tested in A549 cells; note: potency is the fitted concentration of half-maximal effect; nearly all actives have a fitted effect of over 30% in size
Lassa entry inh: qHTS for Inhibitors of binding or entry into cells for Lassa Virus | Lassa virus pseudotype entry inhibition, cell reporter | Potency, µM (highest dose often 37.9 µM), for inactives: at the highest dose activity change, negative = inhibition, usual class: inhibitors | 1.2% of 300,000 active; calls by dose curve; tested in HEK293 cells; note: potency is the fitted concentration of half-maximal effect; nearly all actives have a fitted effect of over 50% in size
Starred values were filed as active, the others as inactive; i = inactive; u = inconclusive; x = not tested or not shown; + = active, no number; ! = not active in a repeat; [ ] = remark or other dose. Hits are enriched below; roughly 6.5% of the tested compounds scored in any of these assays. % is set by controls: 0 for no effect and ±100 for the full control effect.

SMILES | HCMV inh | Marburg entry inh | VACV mCherry inh | FMDV antiviral | VACV Venus inh | Lassa entry inh
Cc1ccc(NC(=O)CCl)cc1S(=O)(=O)N1CCCCCC1 | -98* | u | -11% | 22µM* | -14% | -25%
CN(C)S(=O)(=O)N(CC(=O)NCCSCc1ccccc1Cl)c1ccccc1 | -13 | x | i | -6% | -13% | u
COc1ccc2[nH]cc(CCNC(=O)Cc3ccc(F)cc3)c2c1 | 6 | x | x | -5% | x | x
Cc1cc(C(=O)Nc2ccc(Nc3ccccc3)cc2)ccc1[N+](=O)[O-] | -21 | 0% | i | -23% | u | 2%
Cc1nc2ccccc2cc1OCc1ccc(Cl)cc1 | -75* | u | x | u | x | 0%
CCOC(=O)N1CCN(C(=O)c2ccc(CSc3ccc(Cl)cc3)cc2)CC1 | -71* | u | -18% | 25µM* | 4% | u
COc1ccccc1N1CCN(Cc2cc(Br)c(O)c3ncccc23)CC1 | -95* | 5% | u | -25% | u | x
O=[N+]([O-])c1ccc(O)c(/C=N/Nc2ncnc3c2cnn3-c2ccccc2)c1 | -99* | x | x | 27% | x | x
CCC(NC(=O)Nc1ccc(O)cc1)(C(F)(F)F)C(F)(F)F | -70* | u | x | -24% | 4% | -21%
O=C(/C=C/c1ccc(Cl)cc1)NCc1cccs1 | -10 | -3% | i | 4% | -17% | 5.8µM*
Clc1ccc2c(c1)C(c1ccccc1Cl)=NCc1nnc(Br)n1-2 | -34 | u | 13µM* | -19% | u | -18%
CCOC(=O)c1sc(NC(=O)c2cc(-c3ccc(F)cc3)on2)c(C(=O)OCC)c1C | 14 | -9%[46.1 µM] | -4% | -20% | 7% | 2%[46.1 µM]
Cc1cc2nc(-c3ccc(SCC(=O)Nc4ccc(S(=O)(=O)NC5CC5)cc4)nc3)[nH]c2cc1C | 85 | 4.5µM* | -27% | -3% | -21% | u
CC1CCN(S(=O)(=O)c2ccc3c(c2)N(CC(=O)N(C)Cc2ccccc2)C(=O)CO3)CC1 | -24 | x | -8% | -10% | -7% | 2%[46.1 µM]
Cc1ccccc1Oc1nc2ccccn2c(=O)c1/C=C(\C#N)C(=O)Nc1c(C)n(C)n(-c2ccccc2)c1=O | 38 | 4% | i | 22µM* | -13% | -14%
COc1cccc(Cn2c(C)c(CNC3CCCCC3)c(C(=O)O)c2C)c1 | -102* | 25%[46.1 µM] | -14% | -7% | -11% | u
COCCN=c1scc(-c2cccs2)n1/N=C/c1ccc(O)c(O)c1O | -38 | x | 11µM* | 1% | u | x
COc1ccc(CCN=C(N)C(C)c2ccccc2)cc1OC (stereo unspecified) | -3 | -3% | -12% | -19% | -3% | 2%
COc1ccc(C2NC(=O)C(C#N)=C(S)N2c2ccc(C)cc2)cc1OC (stereo unspecified) | -65* | x | x | 14% | x | x
C[C@@H]1CN([C@@H](C)CO)C(=O)CCCn2cc(nn2)CO[C@H]1CN(C)C(=O)Nc1ccnc(N2CCOCC2)c1 | 19 | x | x | x | x | x
COc1cc(/C=N/NC(=O)c2ccccc2O)ccc1OCC(=O)Nc1ccccc1 | 93 | x | x | 1% | x | x
CCOC(=O)C1=C(c2ccccc2)NC(SCC(=O)Nc2ccc(C)cc2)=C(C#N)C1c1ccco1 (stereo unspecified) | -1 | u | -16% | -21% | u | -24%
O=C(Nc1ccccc1C(=O)OCc1cc(=O)n2c3c(sc2n1)CCCC3)c1ccc(Cl)cc1 | u | x | -4% | -12% | -16% | u
COc1cc(/C=N/NC(=S)NCc2ccccc2)ccc1OCC#N | -18 | u | u | 0% | -23% | u
CCOC(=O)c1c(CN(C)C)n(-c2ccc(C)cc2)c2cc(Br)c(O)cc12 | -7 | u | u | -16% | u | u
SMILES | HCMV inh | Marburg entry inh | VACV mCherry inh | FMDV antiviral | VACV Venus inh | Lassa entry inh
Cc1ccc(C)c(NC(=O)C(=O)NCCc2csc(-c3ccc(C(F)(F)F)cc3)n2)c1 | 3 | x | -12% | -10% | -14% | -5%[46.1 µM]
CS/C(Nc1cc(Cl)ccc1Cl)=C(/C#N)C(=O)c1ccco1 | 97 | u | -24% | u | -18% | 5µM*
COCc1cc(=O)[nH]c(Nc2nc(C)c3ccccc3n2)n1 | -102* | 3% | x | 21% | x | 6%
CCOC(=O)[C@]12Cc3cc(OC)ccc3[C@H]1N(CC(=O)OC)C(=O)c1ccccc12 | -11 | x | 4% | -18% | -4% | x
Cc1nc2nc(SCC(=O)NCCc3ccc(Cl)cc3)nn2c(C)c1Cc1ccccc1 | -19 | u | -3% | -3% | 3% | -16%[46.1 µM]
N#Cc1c(-n2ncnc2-c2ccccc2C(F)(F)F)sc2c1CCCCC2 | -69* | x | -5% | 0.35µM* | 8% | u
Cc1cc(C)c(C#N)c(SCc2cn3ccccc3n2)n1 | -77* | 19% | -6% | -21% | -21% | 16%
CC(=O)c1c(C)[nH]c(C(=O)NCc2ccc(Cl)cc2)c1C | 5 | x | -12% | 6% | -24% | x
COc1cccc(CNC(=O)CCc2c(C)c3cc4c(C)coc4c(C)c3oc2=O)c1 | -30 | 1%[46.1 µM] | u | -6% | u | 2%[46.1 µM]
Cc1cc(C)n(C[C@@H]2CC(=O)N(c3ccc(F)c(Cl)c3)C2=O)n1 | x | 3% | x | x | x | x
O=C(Nc1nc(-c2cccs2)cs1)c1ccc(S(=O)(=O)N2CCCCC2)cc1 | -67* | -3% | u | 16µM* | u | x
Cc1ccc2c(c1)CN(CCNC(=O)c1ccc3nc(C)[nH]c3c1)CC(C)O2 (stereo unspecified) | x | x | -11% | -5% | -1% | x
CCC[C@]12CCN3C(=O)N[C@@H](c4ccccc4)[C@](C(=O)OCC)(C1)[C@H]32 | x | 9%[14.2 µM] | x | x | x | x
Cc1ccc2c(C)c(C(=O)N3CCCC(C(N)=O)C3)oc2c1C (stereo unspecified) | -99* | x | x | 33% | x | x
Brc1ccc(-c2cn3nc4c(nc3n2)CCCC4)cc1 | u | 5µM* | i | u | -7% | u
COc1ccc(OC)c(N(CC(=O)Nc2cccnc2)S(=O)(=O)c2ccc(OC)c(OC)c2)c1 | -35 | 2.8µM*! | x | -22% | -8% | -1%
COC(=O)CSc1nc2ccc(NC(=O)c3ccccc3C(=O)N3CCOCC3)cc2s1 | -64* | -2% | -13% | -17% | -3% | -2%
COc1ccc(NC(=O)Cn2ccn(-c3ccc(F)c(F)c3)c(=O)c2=O)cc1Cl | 46 | x | 3% | -22% | 2% | u
O=C(Nc1ccc2nc(SCC(=O)N3CCc4ccccc43)sc2c1)c1ccccc1 | 41 | -9%[46.1 µM] | -9% | 9% | -3% | 6%[46.1 µM]
COc1ccc(-c2csc3ncnc(N4CCN(S(=O)(=O)c5ccc(C)cc5)CC4)c23)cc1 | -39 | u | u | -23% | -15% | -18%
